Several values for one entry are separate records, joined by “and”; a condition that tells them apart may be missing. Equal entries are not always repeated. Inconclusive results are not listed. Where a call stands in place of a potency, no number is given. Unmarked numbers belong to inactive results. Activity calls are given as the source filed them. The call rests on the fitted dose curve; in most records, active means well fitted curve in the direction sought with a large enough effect; inconclusive means small, poorly fitted or top-dose-only effect, or another doubt; inactive means no such curve, though single readings can be large; an effect the other way counts as inactive or inconclusive.
Key:
[1] = biological target: Cytochrome P450 3A7 (Homo sapiens) (UniProt P24462); test: Cytochrome P450 family 3 subfamily A member 7 (CYP3A7) small molecule antagonists: luciferase biochemical qHTS assay (AID 1963596); further: nearly all actives have a fitted effect of over 40% in size
Sequence of Cytochrome P450 3A7 (Homo sapiens) (P24462 whole entry, looked up): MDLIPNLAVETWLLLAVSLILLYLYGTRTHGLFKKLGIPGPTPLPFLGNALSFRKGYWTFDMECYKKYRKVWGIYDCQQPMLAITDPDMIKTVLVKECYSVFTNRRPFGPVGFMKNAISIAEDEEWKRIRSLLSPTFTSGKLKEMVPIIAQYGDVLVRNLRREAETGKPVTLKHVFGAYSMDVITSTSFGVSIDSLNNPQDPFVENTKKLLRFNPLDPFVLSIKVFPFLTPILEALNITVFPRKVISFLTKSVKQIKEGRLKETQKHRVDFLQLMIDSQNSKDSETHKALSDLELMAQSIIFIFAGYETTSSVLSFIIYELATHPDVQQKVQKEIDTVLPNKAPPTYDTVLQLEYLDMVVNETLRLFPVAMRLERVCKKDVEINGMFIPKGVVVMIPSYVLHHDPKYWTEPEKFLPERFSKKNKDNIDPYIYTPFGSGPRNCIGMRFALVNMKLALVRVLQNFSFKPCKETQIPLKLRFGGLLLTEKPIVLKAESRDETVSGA
In short: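 Compounds were screened in qHTS format for interference with CYP3A7 turnover of a proluciferin substrate. Reactions ran 1 h at room temperature after NADPH regeneration solution was added, then luciferin product was detected by luminescence.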

[2] = Viability qHTS for spleen associated tyrosine kinase inhibitor (SYKi) naive MV4-11 cells (AID 1963823); further: nearly all actives have a fitted effect of over 40% in size; further: potency means the concentration at half of the fitted maximal effect
In short: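 qHTS, SYK inhibitor-naive MV4-11; 500 cells/well; 72 hr compound exposure, 37 C; CellTiter-Glo added, 10 min RT; luminescence read.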

[3] = Viability qHTS for spleen associated tyrosine kinase inhibitor (SYKi) drug resistant MV4-11 cells (AID 1963824); further: nearly all actives have a fitted effect of over 35% in size; further: potency means the concentration at half of the fitted maximal effect
In short: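 CellTiter-Glo luminescence, read 10 min after reagent addition, reports viability after a 72 hr compound exposure. Cells are an MV4-11 line made resistant to SYK inhibition, seeded at 500 per well onto compound-containing plates.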

[4] = Cellular viability qHTS for adrenocortical cancer (ACC) cell line SW-13 (AID 1963989); details: SW-13 ACC cells viability, CellTiter-Glo, 48 h; activity (max response): stronger effect = lower value; further: nearly all actives have a fitted effect of over 65% in size; further: potency means the concentration at half of the fitted maximal effect;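 on activity (max response): cells grown in serum-free medium with ITS supplement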
In short: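 Viability was read as CellTiter-Glo luminescence after 48 h compound treatment (up to 46 uM final) of SW-13 cells grown serum-free; titration curves were fit with a four-parameter logistic model to give IC50 and efficacy.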

CC1(C)S[C@@H]2[C@H](NC(=O)C(C(=O)O)c3ccccc3)C(=O)N2[C@H]1C(=O)O (some centres undefined)
Potency [1]: inactive | Potency [2]: inactive | Potency [3]: inactive | activity (max response) [4]: 3.14%

COc1ccccc1N1CCN(CCCNc2cc(=O)n(C)c(=O)n2C)CC1
Potency [1]: inactive | Potency [2]: inactive | Potency [3]: inactive | activity (max response) [4]: 2.85%

CCOc1ncc(F)c(=O)[nH]1
Potency [1]: inactive | Potency [2]: inactive | Potency [3]: inactive | activity (max response) [4]: 18.7%

COc1cc(OC)cc(OC)c1
Potency [1]: inactive | Potency [2]: inactive | Potency [3]: inactive | activity (max response) [4]: 5.62%

CC(C)(C)C(=O)NCCCC(=O)O
Potency [1]: inactive | Potency [2]: inactive | Potency [3]: inactive | activity (max response) [4]: 7.9%

[Cl][In]([Cl])[Cl]
Potency [1]: inactive | Potency [2]: inactive | Potency [3]: inactive | Potency [4]: 35.5 µM (active)

Cc1ccc2c(n1)Oc1ccc(C(C)C(=O)OCC(=O)N(C)C)cc1C2 (centres undefined)
Potency [1]: inactive | Potency [2]: 11.9 µM (active) | Potency [3]: inactive | activity (max response) [4]: -7.34% and -9.36%

O=c1[nH]c(=O)c2ccccc2o1
Potency [1]: inactive | Potency [2]: inactive | Potency [3]: inactive | activity (max response) [4]: 6.04%

FC1(F)C(F)(F)C(F)(F)C2(F)C(F)(F)C(F)(F)C(F)(F)C(F)(F)C2(F)C1(F)F (centres undefined)
Potency [1]: inactive | Potency [2]: inactive | Potency [3]: inactive | activity (max response) [4]: 5.48%

Cn1cc(-c2ccc3c(c2)CCN3C(=O)Cc2cccc(C(F)(F)F)c2)c2c(N)ncnc21
Potency [1]: inactive | Potency [2]: 0.731 µM (active) | Potency [3]: 2.06 µM (active) and 4.68 µM (active) | activity (max response) [4]: -1.75%

O=c1ccc2ccccc2o1
Potency [1]: inactive | Potency [2]: inactive | Potency [3]: inactive | activity (max response) [4]: -0.445%
